16 molecules from PubChem BioAssay can be followed below.

Values without a mark were called inactive.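 Rule for the calls: active = inhibition over a set limit, the all-compound mean plus 3 SD, in both replicate runs; inconclusive = over that limit in just one replicate run; inactive = at or under that limit in both runs.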

The term inhibition denotes the drop in the measured response relative to a control, in per cent.

This experiment in a line: RAM pathway blockade in budding yeast – dse1pr::URA3 reporter, 5-FOA selection, pilot screen (AID 869).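 Note: 0% = DMSO wells with no growth and 100% = 10 µM 1-NA-PP1 with full growth; RAM network block rescues cells from 5-FOA so hits raise OD615 growth.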 The conditions noted are these: S. cerevisiae dse1pr::URA3 5-FOA growth, OD615, 2 d; at 10 µM; active compounds read high; strain carries analog-sensitive mutant Cbk1 kinase.
For the molecule `Cc1cc2ncn(CC(O)COC3CCCCC3)c2cc1C` (stereo unspecified), the inhibition was 1.75%. The figure for `CCOC(=O)c1sc(NC(=O)c2ccco2)nc1-c1ccccc1` is 4.44%; for `COc1ccc(S(=O)(=O)N2CCC(C(=O)Nc3cccc(Cl)c3)CC2)cc1OC` it is 0.63%. The figure for `Cc1cccc(N(C)c2cc(C)nc3ncnn23)c1` is 0.99%.

For the molecule `CCOC(=O)C1CCCN(C(=O)Cn2sc3nc(C)cc(C)c3c2=O)C1` (stereo unspecified), the inhibition was 1.51%. The figure for `CCc1ccc(NC(=O)CSc2nc3c(c(=O)n(C)c(=O)n3C)n2C)cc1` is 1.03%. The figure for `COCCNC(=O)c1ccccc1NC(=O)C1COc2ccccc2O1` (stereo unspecified) is 2.8%; for `COc1ccc(S(=O)(=O)Cc2ccc(C(=O)N3CCc4ccccc4C3)o2)cc1` it is 0.315%; for `CC1Cc2ccccc2N1C(=O)Cn1cnc2ccccc2c1=O` (stereo unspecified) it is -0.455%. The figure for `Brc1cccc(-c2nc(-c3ccncc3)no2)c1` is -0.445%; for `COc1ccc(OC)c(NC(=O)NC2(C(F)(F)F)Oc3ccccc3O2)c1` it is 0.25%; for `CC(C)c1ccc(NC(=O)c2cccnc2)cc1` it is 0.32%. `Cc1ccc2oc3c(c(=O)c2c1)C(c1cccs1)N(CCCN(C)C)C3=O` (stereo unspecified): the inhibition was 1.28%. Turning to `COc1ccc(CC(=O)N2CC3(C)CC2CC(C)(C)C3)cc1OC` (stereo unspecified), the inhibition is 2.62%.

As for `COc1ccc(C2C(C(=O)c3ccco3)=C(O)C(=O)N2Cc2cccnc2)cc1OC` (stereo unspecified), the inhibition was 0.875%. The figure for `COc1ccc(OCC(=O)OCCN2C(=O)c3ccccc3C2=O)cc1` is 0.97%.
